Test results published in PubChem BioAssay (NCI).
Compounds without any hit were thinned out: in the full panel of roughly 79,000, 15% have a hit. A number with no mark means an inactive call. Calls of active or inactive are those of the source. Cut-off read from the data, not from the text of the source: active = growth inhibition above about 70%; inactive = the rest.

Assay: NCI Yeast Anticancer Drug Screen. Data for the bub3 strain (AID 167)
Conditions: S. cerevisiae bub3 mutant strain, active compounds read high
Procedure: Growth inhibition of yeast strains with defined genetic alterations is measured as a screen for potential anti-cancer activity. Selected strains with alterations in DNA damage repair or cell cycle control were exposed to compounds and growth inhibition was measured relative to vehicle treated controls. The strain used in this assay is bub3

[1] = at 5.0 µM (retest, dose inferred, filed as 0.5)
[2] = at 50.0 µM (retest, dose inferred, filed as 5.0)

| Compound | growth inhibition [1] | growth inhibition [2] | growth inhibition (at 50.0 µM) |
| --- | --- | --- | --- |
| COc1c(O)ccc2c1CN1CCc3cc4c(cc3C1C2)OCO4 (configuration not stated) | 6% | 60% | 50.9% |
| CC(=Nc1ccc(S(=O)(=O)c2ccc(N=C(C)N3CCCCC3)cc2)cc1)N1CCCCC1 | -1% | -1% | -2.55% |
| N=C(N)Cc1ccc(NC(=O)c2ccc(C(=O)Nc3ccc(CC(=N)N)cc3)cc2)cc1 | -3% | -11% | 56.3% |
| CCOC(=O)CC1=NC(=Nc2cc(Cl)ccc2Cl)SC1 | 29% | 82% (active) | 77.2% (active) |
| COC12C=CC(CC1)c1c2c(O)c2ccncc2c1O (configuration not stated) | 18% | 95% (active) | 59.8% |
| CCC(CC)C(=O)O.[Ag] | 100% (active) | 99% (active) | 99.1% (active) |
| COc1c([N+](=O)[O-])cc(-c2ccccc2)cc1[N+](=O)[O-] | 5% | 63% | 74.2% (active) |
| Cc1c2ccncc2cc2c1sc1ccncc12 | 96% (active) | 98% (active) | 89.5% (active) |
| O=c1[nH]cnc2c1ncn2CCc1ccccc1 | 0% | 4% | 4.85% |
| CN(C)CC(O)c1cc(-c2ccc(Cl)cc2)nc2c(Cl)cc(Cl)cc12 (configuration not stated) | 8% | 99% (active) | 99.5% (active) |
| CCCCCC[C@@H](O)C/C=C\CCCCCCCC(=O)OCCCC | -6% | -7% | 24.6% |
| CN(NC(=O)/C(=C/c1cc(Cl)cc(Cl)c1O)NC(=O)c1ccccc1)c1cnn(-c2ccccc2)c(=O)c1Cl | -13% | 43% | 60% |
| O=C(N/N=C/c1ccc2c(c1)OCO2)c1ccc([N+](=O)[O-])cc1 | 0% | 16% | 0.25% |
| CC(=O)OCC1OC(OC2CCCc3c(O)c4c(c(O)c32)C(=O)c2ccccc2C4=O)C(OC(C)=O)C(OC(C)=O)C1OC(C)=O (configuration not stated) | 16% | 98% (active) | 99.2% (active) |
